The values below come from ChEMBL document CHEMBL3988442, “University of Dundee, Small-Polar-MMV Screening Library” (2021).

Screen size: about 48,000 compounds; about 13,000 (27%) showed an effect of 50% or more. Some of the results follow.

The test relates to Wolbachia pipientis. The test can be described thus: Anti-Wolbachia Cell-Based Screen. Format: functional. Also noted: scale not given: in the data most compounds retested in dose-response had high values. The conditions noted are these: 5 µM.
For the compound `CCOCC1CN(C(=O)[C@H]2CCCO2)Cc2nnn(CC3CC3)c21` (some centres undefined), the “Percent Effect” value is on record as 0.1287%. Next, `O=C(C1CCCOC1)N1CCCc2ccccc21` (centres undefined): -6.498%. Next, `Cc1c[nH]c(CN(C)C(C(=O)O)c2c(F)cccc2Cl)n1` (centres undefined): 11.8%.

As to `O=C(Cn1cnc2ccccc2c1=O)Nc1cc(C2CC2)n[nH]1`, the “Percent Effect” value is 0.387%. Next, `COc1cc(C)sc1C(=O)N1CC(c2cccnc2)C1`: -11.08%. The result for `CN(C)Cc1cnc2n1CCN(C(=O)Cc1ccc(F)cc1)CC2.O=C(O)C(F)(F)F` reads -6.028%; that for `CN(C)CC1(O)CCN(C(=O)Cc2ccc3ccccc3c2)C1` (centres undefined), 131.3%. Next, `COCCn1cc(NC(=O)NC(C)c2ccc(Cl)s2)cn1` (centres undefined): 1.705%. For the compound `CO[C@@H]1CCN(Cc2ccoc2)C[C@@H]1Cc1ccccc1.O=C(O)C(F)(F)F`, the “Percent Effect” value stood at 89.22%. Turning to `CN(C)c1ccc(C(=O)N2CCCC2c2ccc(Cl)cc2)nn1` (centres undefined), the “Percent Effect” value is given as -0.3166%. Regarding `Cn1cc(S(=O)(=O)N2CCCC2Cn2ccnc2)cc1C(N)=O` (centres undefined), the “Percent Effect” value is reported as -5.902%. The result for `CC(C)C(NC(=O)NCCNc1ncccn1)c1cccs1` (centres undefined) reads 99.08%; that for `Cc1ccc(O)c(C(=O)N2CCCC(NC(=O)C(C)C)C2)c1` (centres undefined), 85.08%; that for `COc1ccnc(N2CCc3ccc(OC(F)F)cc3C2)n1`, 18.95%. The result for `CN(C)Cc1cc(C2CCCN(S(=O)(=O)c3cccc(Cl)c3)C2)nn1C` (centres undefined) reads 157.3%. Regarding `CC(=O)Nc1sc2c(c1C(=O)O)CCc1ccccc1-2`, the “Percent Effect” value came to 112.1%. Next, `CCOCC1CN(S(=O)(=O)C2CC2)Cc2cnn(C)c21` (centres undefined): -2.389%. Turning to `COCc1cc(N(C)Cc2ccccn2)nc(C(C)(C)C)n1`, the “Percent Effect” value is reported as -4.697%. Next, `Cc1cc(C)n(C2CCCN(C(=O)c3cn4cccnc4n3)C2)n1` (centres undefined): 140.9%; `CC(C)c1nc(O)c2nnn(C[C@@H]3CCCN(Cc4cccs4)C3)c2n1`: 127%. As for `COCCCN1CC2(CCN(C(=O)c3ncc(F)cc3F)CC2)CC1=O`, the “Percent Effect” value is 74.04%.

As for `CC1CN(CC2CCCCC2)CCN1c1ccc2nncn2n1` (centres undefined), the “Percent Effect” value is listed as -9.658%. `COCCCNC(=O)CN(C)C(=O)c1cc(C)sc1C`: the “Percent Effect” value is recorded as -3.68%. Next, `Cc1ccsc1CN1CCC2(CC1)CC(OCc1cccnc1)CO2.O=C(O)C(F)(F)F.O=C(O)C(F)(F)F` (centres undefined): 12.52%; `COc1c(CNCC(O)c2ccccc2F)c(C(C)C)nn1C` (centres undefined): 91.26%. Regarding `Cc1noc(C(C)C)c1C(=O)N1CCCN(Cc2cscn2)CC1`, the “Percent Effect” value is 0.5158%. Next, `Cc1cccc(-c2nc(CN3CCOCS3(=O)=O)c(C)o2)c1`: 4.701%; `Cn1nc(C2CN(C(=O)c3ccncc3)C2)c2nccnc21`: 104.9%; `Cc1cc(Cn2cc(C(C)Cc3ccc4c(c3)OCO4)nn2)n[nH]1` (centres undefined): 3.819%.

Turning to `CCOCc1nccc(-c2ccc(OCC)c(C(=O)O)c2)n1`, the “Percent Effect” value is given as -8.809%.

Take `CC(=O)NC1CCCN(C(=O)NCCOc2ccc3c(c2)OCO3)C1` (centres undefined): the “Percent Effect” value came to 106.3%. In the case of `Cc1ccc(C(=O)NCCNC(=O)c2cncnc2C)cc1F`, the “Percent Effect” value turned out to be -5.207%.

`CCN(c1ccc(C(=O)Nc2c(C)nn(C(C)C)c2C)cc1)C(C)C`: the “Percent Effect” value was determined as -6.116%.

In the case of `COc1ccc2c(c1)nc1n2[C@@H](CNCc2cnn(C)c2)COC1`, the “Percent Effect” value is reported as 1.636%.

On to `CSCc1noc(Cn2ccc3ccccc3c2=O)n1`, for which the “Percent Effect” value is listed as 6.504%. For `CC1CCCN1C1CCN(C(=O)c2cccc(-c3ccoc3)c2)CC1` (centres undefined), the “Percent Effect” value stood at 2.618%. With `COCCNC(=O)Nc1ccc(CN2CCOC2=O)cc1`, the “Percent Effect” value is given as -11.28%. The result for `O=C(NCC1CCOC1)c1ccc(-c2ccccc2)[nH]c1=O` (centres undefined) reads 96.09%; that for `CCC(CNC(=O)c1cc(OC)ccc1Br)N1CCc2ccccc2C1` (centres undefined), -23.56%; that for `Cc1cc(CN(C)C(=O)NC(C)c2nncn2C)no1` (centres undefined), 1.763%.

`CCN(Cc1noc(CC(C)C)n1)Cc1ccccc1C(=O)O`: the “Percent Effect” value came out at 3.594%.

With `CS(=O)(=O)NCC(=O)N[C@H]1CN(c2cnccn2)C[C@@H]1C1CC1`, the “Percent Effect” value is 0.2443%. The result for `CC(C)c1nnc(CNc2nc(-c3cccnc3)nc3c2CCC3)n1C` reads 6.162%; that for `O=C(O)c1cc(-n2cc3c(n2)CCC3)cc(S(=O)(=O)N2CCOCC2)c1`, -7.127%; that for `CCc1ncc(CN2CCCC3(CCC(=O)N(CCC(C)C)C3)C2)cn1` (centres undefined), -16.36%. Next, `CC(C)N1CCC(CN2CCn3nc(CNC(=O)N(C)C)cc3C2)CC1`: 6.322%; `CC(C)N1CCC(CC(=O)N2CCC(C(O)c3nccn3C)CC2)CC1` (centres undefined): 112.6%. The result for `Cc1cc(C)n(CC(=O)N2CCC(NS(C)(=O)=O)CC2)n1` reads -12.4%. As for `CC(=O)N1CCCC(C(=O)N2CCN(Cc3cc(C)on3)CC2)C1` (centres undefined), the “Percent Effect” value is given as 8.609%. The result for `CN1CCc2c(CNc3ncccn3)n[nH]c2C1.O=C(O)C(F)(F)F` reads -10.34%; that for `Cc1[nH]nc(CCC(=O)NCC2CCCN(C3CCCC3)C2)c1C` (centres undefined), 91.65%; that for `Cc1nnc([C@H]2C[C@@H]3CCN(C(=O)C4CCOCC4)C[C@H]3O2)[nH]1`, -13.79%.

For the compound `Cc1nc(CN2CCC3(CC2)NC(=O)CC3c2ccncc2)cs1.O=C(O)C(F)(F)F.O=C(O)C(F)(F)F` (centres undefined), the “Percent Effect” value was 104.7%. For the compound `COc1ccc2c(c1)CCCN2C(=O)CN1CCOC(C)C1` (centres undefined), the “Percent Effect” value came out at -7.941%. Next, `CC(C)Cc1noc(CN2CCOCC2)n1`: -2.166%. Next, `Cc1nc(CN2CCCC(N(C)Cc3nnc(C4CC4)o3)C2)no1` (centres undefined): 6.77%; `CNC(=O)[C@@]12CCO[C@@H]1CCN(S(=O)(=O)c1ccc(C)cc1)C2`: 8.759%. Next, `CN(C)c1ccnc(C2CCCN2)n1.Cl` (centres undefined): 126.4%. Turning to `CCC(C)NC(=O)c1nnn(-c2ccc(Br)cc2)n1` (centres undefined), the “Percent Effect” value is 110.8%. Next, `O=C(O)C(F)(F)F.O=C(c1cnccn1)N1CC2(CCN(Cc3ccsc3)C2)C1`: 96.61%; `O=C1CCC2(CCN(c3ncc(F)cn3)CC2)N1CCN1CCCC1`: 20.59%; `O=C(c1ccccc1)N1CCCN(C(=O)c2ncncc2Cl)CC1`: 22.3%. On to `CC(C(=O)NS(=O)(=O)Cc1cc(-c2ccccc2)no1)C1CC1` (centres undefined), for which the “Percent Effect” value was -15.76%. In the case of `Cn1cc(C(=O)Nc2ccc3c(c2)N(C(=O)c2ccco2)CC3)nn1`, the “Percent Effect” value was 115.2%. The result for `CCc1cc(NCCNC(C)=O)nc(N2CCOCC2)n1` reads -17.29%. Next, `O=C(O)c1cc(-c2ccn(CC3CC3)n2)n2ccccc12`: 0.5352%; `CN(Cc1nnc2n1CCC2)S(=O)(=O)c1ccc(Br)cc1Cl`: 10.86%. Next, `Cc1cc(C)nc(Nc2nccnc2C2CCCN(CCO)C2)n1` (centres undefined): 115.9%; `CN(C)CC1(O)CCN(S(=O)(=O)c2ccc(F)cc2)C1` (centres undefined): -17.25%.

Turning to `Cc1nc(-c2cc(C(=O)NCC(C)(C)CO)c3ccccn23)cs1`, the “Percent Effect” value is on record as -18.5%.

For `COCCOCCNC(=O)N1CCc2c(F)ccc(F)c2C1`, the “Percent Effect” value is reported as -0.5371%.

In the case of `CCCc1nc(C)cc(N2CCC3(CCC(=O)N(C4CC4)C3)CC2)n1`, the “Percent Effect” value is on record as -0.6506%. Next, `COc1ccccc1CN1C(=O)O[C@@H]2CN(Cc3cccc(C)n3)C[C@@H]21`: 8.298%; `CN(Cc1nc(C2CC2)no1)C1CCCN(c2cccnn2)C1` (centres undefined): -5.639%; `Cc1nn(C)c2nc(N3CCC(C(O)c4nccn4C)CC3)sc12` (centres undefined): -3.971%. The result for `CCOCCN1CCN(CC(=O)N2CCC2)CC1CC` (centres undefined) reads 109.6%; that for `CC1CCN(C(=O)c2cn(-c3ccc(C(F)(F)F)cn3)nn2)CC1`, -7.014%. Next, `CN(C)C(=O)N1Cc2ncn(C)c2C(COCC2CCOCC2)C1.O=C(O)C(F)(F)F` (centres undefined): -8.2%; `Cn1nc(CN2CCCC2)c2c1CN(C(=O)c1cnccn1)CC2`: -11.87%. For `Cc1nn(C)c(Cl)c1C1CCCN1C(=O)c1cnccn1` (centres undefined), the “Percent Effect” value came to 91.27%. Next, `O=C([C@H]1C[C@@H]2CN(c3ncc(F)cn3)C[C@H]1O2)N1CCCC1`: 104.9%; `CCn1c(CN(C)C)nnc1C1CCN(Cc2cnc(C)nc2)CC1`: -9.341%.

Turning to `CCC(C)N(Cc1cccnc1)Cc1ccccc1Cn1cccn1` (centres undefined), the “Percent Effect” value was 1.099%. Take `CC(NCC1CCS(=O)(=O)CC1)c1cccc(OC(F)F)c1` (centres undefined): the “Percent Effect” value was 6.07%.

For the compound `CC[C@@H](CO)NC(=O)c1cc(COc2ccc(OC)cc2Cl)[nH]n1`, the “Percent Effect” value was -9.741%.

Consider `CCN1CCCC(CNC(=O)CCc2ccc(OC)c(F)c2)C1` (centres undefined), for which the “Percent Effect” value is given as -5.052%. For `Cc1cc(C)c(C(=O)N2CCOCC2c2c(C)nn(C)c2C)o1` (centres undefined), the “Percent Effect” value is 101%. On to `Cc1nsc(N2CCCN(c3nc(C4CC4)ns3)CC2)n1`, for which the “Percent Effect” value is 3.492%. Next, `Cc1cccc(NC2CCN(C(=O)Nc3ccc(F)cc3C)CC2)n1`: 119.5%; `O=C1CCN(C(=O)C2(c3ccc(F)cc3)CCCC2)CCN1`: -16.8%; `O=C1CCCCN1CCC(=O)N1CCCCC1c1ccc(F)cc1` (centres undefined): -7.872%.

In the case of `OCc1cn([C@@H]2c3ccccc3C3(CCNCC3)[C@H]2O)nn1`, the “Percent Effect” value is given as -1.268%. The result for `O=S(=O)(NCc1cccnc1OC1CCCC1)N1CCOCC1` reads -7.047%; that for `CC(C)Oc1ncc(C(=O)N2CCCC(C(=O)O)C2)cc1Cl` (centres undefined), -16.5%; that for `CCc1cnc(N2CC[C@@H]3CN(CCC(C)C)S(=O)(=O)[C@@H]3CC2)nc1.O=C(O)C(F)(F)F`, -2.106%. The result for `Cc1cnn(C2CN(Cc3ccc4c(c3)OCCO4)C2)c1` reads 4.221%; that for `CC(CNS(=O)(=O)CCCC#N)c1ccsc1` (centres undefined), -6.761%. Next, `Cc1cnc2c(S(=O)(=O)NCC3CCS(=O)(=O)C3)cccc2c1` (centres undefined): -2.686%; `Cc1nccc(CNc2cc(N3CCCC3CO)ncn2)n1` (centres undefined): 87.89%; `O=C(Cc1cccs1)N1C[C@@H]2COC[C@]2(COCc2cccnc2)C1.O=C(O)C(F)(F)F`: -3.131%.

With `CC(C)N(C(=O)N1CCn2cncc2C1)C(C)C`, the “Percent Effect” value is on record as 10.83%. Next, `CCOc1ccccc1C(CC(=O)Nc1ccccc1F)NC(C)=O` (centres undefined): -7.406%. Next, `CC(C)OCCC1CCCCN1S(=O)(=O)c1cnn(C)c1` (centres undefined): -6.246%. Next, `Cc1nc(C2CCN(S(=O)(=O)c3ccc(Cl)cc3)CC2)n[nH]1`: 2.775%. In the case of `CCN1C[C@@H]2[C@@H](OC)CCN(C(=O)c3cc(C)nn3CC)[C@@H]2C1.O=C(O)C(F)(F)F`, the “Percent Effect” value was -7.784%. Next, `O=C(Nc1cc(C(F)(F)F)c[nH]c1=O)N1CCCSCC1`: -10.12%; `CC[C@@H]1N(Cc2cc(OC)cc(OC)c2)CCC[C@]12CCC(=O)N2C`: 92.68%. Next, `c1ccc2sc(N3CCN(c4ncnc5c4CCC5)CC3)nc2c1`: -7.695%; `Cn1nc(CNC(=O)C2CCN(S(C)(=O)=O)CC2)cc1C1CC1`: 134.6%.
